About 79,000 compounds went through this panel and 15% of them were active in at least one assay; those are over-represented in the sample as a whole. Activity calls are given as the source filed them. No stated cut-off is given here; in the data, active means growth inhibition above about 70%; inactive means the rest.
Columns and labels:
[1] = NCI Yeast Anticancer Drug Screen. Data for the rad50 strain (AID 155);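 further: 0% = growth of vehicle-only cultures of the same strain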; conditions: S. cerevisiae rad50 strain growth inhibition; at 50.0 µM; stronger effect = higher value
In short: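 Genetically altered yeast (DNA repair pathway); compound treatment; growth inhibition vs vehicle ctrl.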

[2] = NCI Yeast Anticancer Drug Screen. Data for the mec2-1 strain (AID 157); conditions: S. cerevisiae mec2-1 strain, at 50.0 µM, stronger effect = higher value
In short: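 Yeast mec2-1 mutant treated with compound. Readout: growth inhibition vs vehicle controls.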

[3] = NCI Yeast Anticancer Drug Screen. Data for the sgs1 mgt1 strain (AID 161);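 further: 0% = growth of cultures given vehicle only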; conditions: S. cerevisiae sgs1 mgt1 strain, at 50.0 µM, stronger effect = higher value
In short: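 Read-out: growth inhibition vs vehicle controls. Cells: mutant yeast strain deficient in DNA damage repair.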

[4] = NCI Yeast Anticancer Drug Screen. Data for the cln2 rad14 strain (AID 165);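 further: 0% = growth equal to vehicle treated cultures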; conditions: S. cerevisiae cln2 rad14 strain, at 50.0 µM, stronger effect = higher value
In short: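 cln2 rad14 yeast strain; compound exposure; growth inhibition read vs vehicle controls.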

[5] = NCI Yeast Anticancer Drug Screen. Data for the bub3 strain (AID 167); conditions: S. cerevisiae bub3 mutant strain, at 50.0 µM, stronger effect = higher value
In short: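 Yeast carrying a defined mutation is treated with each compound, and growth is compared with that of vehicle-exposed cells to give inhibition.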

[6] = NCI Yeast Anticancer Drug Screen. Data for the mlh1 rad18 strain (AID 175); conditions: S. cerevisiae mlh1 rad18 strain growth inhibition; at 50.0 µM; stronger effect = higher value
In short: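 Yeast w/ defined DNA-repair lesions; compound exposure; growth vs vehicle controls → % inhibition.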

Measured: growth inhibition

CC(=O)CC(=O)N1CCCC(C)C1 (stereo not drawn)
inactive: [1] -2.85% | [2] -40.8% | [3] -38.5% | [4] 9.1% | [5] -10.9% | [6] 1.3%

CCC1C(=O)OCc2c1cc1n(c2=O)CCC12OCCO2 (stereo not drawn)
inactive: [1] 0.1% | [2] -15.1% | [3] -36.8% | [4] -17.6% | [5] -23.8% | [6] -15.6%

C[C@H](NC(=O)n1c2ccccc2c2ccccc21)C(=O)O
inactive: [1] 2.5% | [2] 5.2% | [3] -20.1% | [4] -5.9% | [5] -1.05% | [6] -2.95%

COc1ccc(N=Nc2sc(N)nc2-c2cccc([N+](=O)[O-])c2)cc1
inactive: [1] 5% | [2] 4.85% | [3] 10.1% | [4] -13.8% | [5] 8.6% | [6] 11.7%

COC(=O)C1=NOC(COc2ccc([N+](=O)[O-])cc2)C1 (stereo not drawn)
inactive: [1] 9.4% | [2] -2.9% | [3] 20.4% | [4] -8.55% | [5] -1.65% | [6] 19.1%

O=C1C[CH]([Ge](=[O])[O][Ge](=[O])[CH]2CC(=O)NC(=O)N2)NC(=O)N1 (stereo not drawn)
inactive: [1] 43.9% | [2] 18.2% | [3] 25.1% | [4] 16.6% | [5] -5.3% | [6] 22.1%

N#CCc1ccccc1-c1ccccc1
inactive: [1] 2.45% | [2] -8.2% | [3] 11.4% | [4] -45.5% | [5] 5.6% | [6] -9.75%

CC1CC=[N+]([O-])C1(C)C (stereo not drawn)
inactive: [1] -6.6% | [2] -18.1% | [3] 14.2% | [4] -12.2% | [5] 16.7% | [6] -11.1%

O=C(Oc1ccc(C(=O)c2ccc(C(=O)c3ccc(OC(=O)c4cccc(Br)c4)cc3)cc2)cc1)c1cccc(Br)c1
inactive: [1] 11.2% | [2] 7.15% | [3] -10.7% | [4] -2.35% | [5] 2.65% | [6] 2.15%

ClNc1nc(NCl)nc(NCl)n1
inactive: [1] -17.7% | [2] -25.8% | [3] -5.1% | [4] 2% | [5] -9.8% | [6] -19.1%

CN(C)CCN1CCc2c([nH]c3ccccc23)C1c1cccnc1 (stereo not drawn)
inactive: [1] -55.6% | [2] -24.8% | [3] -4.2% | [4] 6.25% | [5] -18.2% | [6] -38.2%

CN=CN(C)c1c2ccccc2nc2ccccc12
inactive: [1] 5.6% | [2] -11.3% | [3] -5.05% | [4] 10.7% | [5] 9.75% | [6] -1.25%

CC(=O)N(CCCc1ccccc1)C(C)(C)C
inactive: [1] 5.95% | [2] 5.3% | [3] -3.05% | [4] -22.1% | [5] 2.25% | [6] 6.15%

CCOc1ccc(NC(=S)NC=C(C#N)C#N)cc1
inactive: [1] -17.8% | [2] -12.6% | [3] -9.55% | [4] -4.9% | [5] 7.75% | [6] -5.75%

O=[N+]([O-])c1ccc(P(=O)(Nc2ccc(Cl)cc2)Nc2ccc(Cl)cc2)cc1
active: [1] 95.7% | [2] 96.8% | [3] 95.1% | [4] 91.8% | [5] 94.8% | [6] 97.1%

CCCCCCCC(=O)OCC(=O)c1ccc(-c2ccccc2)cc1
inactive: [1] -24.8% | [2] -1.6% | [3] 2.85% | [4] -28.6% | [5] 11.5% | [6] 3.1%

Cc1cc(C)c(C(=O)c2ccccc2C(=O)O)c(C)c1
inactive: [1] 0.05% | [2] 11.1% | [3] 3.05% | [4] -89% | [5] 24.5% | [6] -12%

O=C(CCN1CCCC1)c1ccc2ccccc2c1
inactive: [1] 32.6% | [2] 49.3% | [3] 65.9% | [4] 43.6% | [5] 59.4% | [6] 21.6%

CC1(C)CCc2cc3c(cc2O1)OC(C)(C)CC3=O
inactive: [1] 9.05% | [2] 8.75% | [3] -15.9% | [4] 22.4% | [5] -1.45% | [6] -17.4%

COC(=O)c1c(O)c2c(c3c1OC(C)(C)CC3)OC(C)(C)CC2
inactive: [1] -13.3% | [2] 0.1% | [3] -17.1% | [4] -2.55% | [5] 8.05% | [6] 11.4%

CCN(CC)c1cc2c(cc1Br)-c1ccccc1C2=O
inactive: [1] 4% | [2] -2.9% | [3] 5.7% | [4] 52.2% | [5] 7.95% | [6] 36%

N#CC(C#N)=C(O)/C(=C/c1ccc(Cl)cc1Cl)NC(=O)c1ccccc1
inactive: [1] 9.4% | [2] 1.15% | [3] -7.9% | [4] 7.9% | [5] -13.3% | [6] 14.3%

CCN(CC(O)COc1ccc2c(c1)[n+]([O-])nc(N)[n+]2[O-])C(C)=O (stereo not drawn)
inactive: [1] 46.5% | [2] 38% | [3] 40.3% | [4] 38.9% | [5] 31% | [6] 38.8%

CCN(CC)C1C(=O)NC1C#Cc1ccccc1 (stereo not drawn)
inactive: [1] 19% | [2] 6.5% | [3] 7.05% | [4] 5.95% | [5] 7.6% | [6] 15.6%

O=C1Cc2ccccc2CCc2ccccc21
inactive: [1] 13.2% | [2] -13.3% | [3] 6.5% | [4] 22.8% | [5] -13.8% | [6] 24%

CC(C)(N)CNCCO
inactive: [1] -3.25% | [2] 2.05% | [3] -8.9% | [4] -18.1% | [5] -1.7% | [6] 0.4%

C/C(=N/NC(N)=S)c1ccc[nH]1
inactive: [1] -18.1% | [2] -14.2% | [3] -3.75% | [4] 20.9% | [5] -39% | [6] -10.4%

O=CNC(NC=O)c1ccccc1[N+](=O)[O-]
inactive: [1] 29.9% | [2] 20.8% | [3] 30.1% | [4] 0.65% | [5] 52.5% | [6] 28.6%

O=C(O)CNc1cc(-c2ccccc2)nc(NCC(=O)O)n1
inactive: [1] -53.7% | [2] -12.3% | [3] 4.45% | [4] 17.8% | [5] -29.1% | [6] 25.4%

CCC(C)n1c(C)nc2cc(C(F)(F)F)cc(N)c21 (stereo not drawn)
inactive: [1] 20.7% | [2] 18.4% | [3] 8.4% | [4] -31.2% | [5] 11.6% | [6] 15.2%

O=C(CCC(=O)Nc1ccc(Cl)cc1)CC(=O)c1ccc2ccccc2c1
inactive: [1] -51% | [2] -28.9% | [3] -13.3% | [4] 8.4% | [5] -31.1% | [6] -29.9%

COc1ccc(CC2=NCCc3cc(OCc4ccccc4)c(OC)cc32)cc1OCc1ccccc1
inactive: [1] 66.8% | [2] 55% | [3] 52.5% | [4] 30.6%
active: [5] 78.5% | [6] 93.8%

C[C@@H]1OC2(O)[C@H]3CCCN3S(=O)(=O)CCN2C1=O (stereo partly drawn)
inactive: [1] 30.5% | [2] -14.8% | [3] -8.05% | [4] 16.7% | [5] -11.7% | [6] -1.2%

CCCCCCCCCCCC(=O)OCC1OC(n2cc(F)c(=O)[nH]c2=O)C(N)C(OC(=O)CCCCCCCCCCC)C1O (stereo not drawn)
inactive: [1] -9% | [2] -34.9% | [3] -51.6% | [4] 4.2% | [5] -34.9% | [6] -45.5%

Cc1cc(N(CCC#N)CCC#N)ccc1/C=C(\NC(=O)/C=C/c1ccccc1)C(=O)Nc1ccc(Cl)cc1
inactive: [1] -7.1% | [2] -15.1% | [3] 2.2% | [4] 1.7% | [5] 3.9% | [6] -1.65%

CCN(CC)c1ccc(/C=N\N(C)C)cc1
inactive: [1] 0.2% | [2] -13.2% | [3] -4.8% | [4] -48.1% | [5] -1.65% | [6] -6.55%

O=[N+]([O-])c1ccc(-c2ccncc2)cc1
inactive: [1] -32% | [2] -31.9% | [3] -19.4% | [4] 20.6% | [5] -18.1% | [6] -9.05%

COc1ccc(CC2COC(=O)[C@@H]2Cc2ccc(O)cc2)cc1OC (stereo partly drawn)
inactive: [1] -32.9% | [2] -43.5% | [3] -14.1% | [4] -2.85% | [5] 4% | [6] -7.55%
